# Hits are enriched below; roughly 4.1% of the tested compounds scored in any of these assays.
# DAX1 inh-1 – DAX1 (NR0B1) inhibitors on StAR promoter, primary screen, cell-based, luminescence, SF-1 (NR5A1), full-length DAX-1. inhibition, % at 6.8 µM. HEK293T StAR-luciferase reporter, SF-1/DAX-1 repression relief. AID 652010, 2013. hit rate 1.1% among 370,000;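 active = inhibition above the mean over all tested compounds plus 3 SD, cut at about 3.6% in these data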;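 also: higher inhibition means more luminescence from relief of DAX-1 repression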
# DAX1 inh-2 – DAX1 (NR0B1) inhibitors, primary screen, cell-based, HEK293, Gal4-DAX1, luciferase luminescence. Nuclear receptor subfamily 0 group B member 1 (Homo sapiens), P51843. HEK293 Gal4-DAX1 luciferase reporter. inhibition, % at 6.75 µM. hit rate 0.99% among 340,000;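 active = inhibition above the mean over all tested compounds plus 3 SD, cut at about 4.2% in these data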;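 also: inhibition shows as a rise in luminescence from relieved DAX1 repression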
# Target sequence (P51843 207-470 limits assumed): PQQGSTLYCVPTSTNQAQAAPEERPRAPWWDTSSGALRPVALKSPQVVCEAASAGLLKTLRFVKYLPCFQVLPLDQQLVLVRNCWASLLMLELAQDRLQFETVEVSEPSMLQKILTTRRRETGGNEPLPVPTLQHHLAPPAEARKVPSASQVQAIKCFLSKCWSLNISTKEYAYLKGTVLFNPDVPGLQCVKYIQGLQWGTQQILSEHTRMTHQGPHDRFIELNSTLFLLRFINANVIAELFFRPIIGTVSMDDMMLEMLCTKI
# hcDAF12 agonist – H. contortus DAF-12 nuclear receptor activators, primary screen, cell-based, luminescence, HEK293, lit1-tk-luc reporter | hit rate 1.4% among 370,000 | AID 652067, 2013 | HEK293 hcDAF-12 lit1-tk-luc reporter; 0% DMSO, 100% Δ7-dafachronic acid | activation, % at 6.8 µM;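 active = activation above the mean of all tested compounds plus 3 SD, cut at about 5.5% in these data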
# hgDAF12 agonist – H. glycines DAF-12 receptor agonists, primary screen, cell-based, luminescence, HEK293, GAL4 fusion, UAS-luciferase | Nuclear hormone receptor DAF-12 (Heterodera glycines), GAL4 fusion | activation, % at 6.8 µM | HEK293 GAL4-hgDAF12 UAS-luciferase reporter, agonist luminescence; normalized to butyrate control | hit rate 1.8% among 370,000;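 active = activation above a cutoff set at the mean of all screened compounds plus 3 SD, cut at about 10% in these data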
# ssDAF12 agonist – S. stercoralis DAF-12 nuclear receptor activators, primary screen, cell-based, luminescence, HEK293, GRIP1 co-expression, lit1-tk-luc | Nuclear hormone receptor DAF-12 (Strongyloides stercoralis) | HEK293 ssDAF-12/GRIP1 lit1-tk-luc reporter; % of 3 µM dafachronic acid response | activation, % at 6.8 µM | hit rate 1% among 370,000;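 active = activation above the mean over all tested compounds plus 3 SD, cut at about 0.9% in these data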
# LXRb hcDAF ctr – LXR agonists, Gal4 luciferase reporter, confirmation, counter-screen for hcDAF-12 agonist project, cell-based, luminescence, HEK293, H. contortus campaign; 3,400 tested, under 10 active; activation, % at 6.8 µM; HEK293 Gal4-LXR tk-luc reporter, 24 h; normalized: DMSO 0%, positive control 100%; shares compounds with hcDAF12 agonist;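 active = mean percent activation of the reporter above a cutoff set as the average over tested compounds plus their standard deviation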
# hcDAF12 conf – H. contortus DAF-12 receptor agonists, confirmation, cell-based, luminescence, HEK293, lit1-tk-luc, triplicate | shares compounds with hcDAF12 agonist | activation, % at 6.8 µM | AID 743032, 2013 | hit rate 61% among 3,400 | HEK293 hcDAF-12 lit1-tk-luc reporter; % of Δ7-dafachronic acid response;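 active = mean activation across triplicate tests above the threshold derived from the earlier primary screen, cut at about 5.5% in these data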
# Hits are given with their value; – = inactive; · = no result given.
SMILES,DAX1 inh-1,DAX1 inh-2,hcDAF12 agonist,hgDAF12 agonist,ssDAF12 agonist,LXRb hcDAF ctr,hcDAF12 conf
Cc1ccc2ccc(C3C(=O)c4ccccc4C3=O)nc2c1,–,–,15,14,1.8,–,19
O=C(CC1C(=O)NCCN1Cc1ccccc1)NCCCOc1cccnc1 (stereo unspecified),–,–,14,–,–,–,–
Cc1cccc(NC(=S)NCc2ccc3c(c2)OCO3)c1,–,–,–,–,–,·,·
Nc1ccc2nc(-c3ccc(-c4nc5ccc(N)cc5[nH]4)cc3)[nH]c2c1,–,·,–,–,–,·,·
CC(Sc1c[nH]c2ccccc12)C(=O)O (stereo unspecified),–,–,8.5,–,–,–,–
O=C(Nc1ccc2c(c1)OCCO2)c1ccccc1,·,–,·,·,·,·,·
COc1cccc(OCc2ccc(Cl)cc2)c1C#N,–,4.8,8.4,12.3,1.7,–,7.3
C#CCN(Cc1ccco1)C(=O)c1nnc2c3ccccc3n(S(=O)(=O)c3ccc(C)cc3)c2n1,–,·,–,–,–,·,·
O=C(N[C@H](C(=O)N1CCC[C@H]1C(=O)NCc1ccccc1)c1ccccc1)C1CCCC1,–,·,–,–,–,·,·
C=CCNc1nc(-c2ccc(OC)cc2OC)cs1,–,–,8.1,11.1,–,–,8.0
Clc1cccc(-c2nc(-c3ccccn3)no2)c1,–,–,9.7,–,–,–,11.8
O=C(NCCSCc1ccco1)Nc1ccccc1,–,–,9.8,–,–,–,–
NS(=O)(=O)c1ccc(CCNC(=O)c2ccc3ccccc3n2)cc1,–,–,6.8,–,–,–,8.5
Cc1nnc(-n2cccc2)s1,–,·,7.2,–,–,–,–
C=CCN1C(=O)[C@H](CC(=O)NCCCC)[C@@]2(C(=O)OCC)CCCC=C12,–,·,–,–,–,·,·
c1ccc(-c2nc3cc4ccccc4cc3[nH]2)nc1,–,–,8.8,–,–,–,11
O=C(NCCNc1ccccc1[N+](=O)[O-])c1cc(F)c(F)cc1Cl,–,–,–,–,–,·,·
COc1ccc(-c2cc3nc(C)cc(C)n3n2)cc1,–,8.0,9.2,12,2.7,–,13
CS(=O)(=O)N(CC(=O)Nc1ccccc1-c1ccccc1)c1ccccc1,–,–,–,–,–,·,·
Cc1ccc(C(=O)N/C(=C\c2ccc(-c3ccccc3[N+](=O)[O-])o2)C(=O)NCCCN2CCOCC2)cc1,–,–,7.3,–,–,–,–
COc1ccc(Nc2nc(-c3ccccc3)nc3ccccc23)c(OC)c1,–,–,–,–,–,·,·
COc1ccc(NC(=O)C2C3C=CC4(O3)C2C(=O)N(CCN2CCCCC2)C4C(=O)NC2CCCC(C)C2C)cc1 (stereo unspecified),–,–,–,–,–,·,·
CC1CCCCN1S(=O)(=O)c1ccc(C(=O)Nc2ccccc2-c2nc3ccccc3s2)cc1 (stereo unspecified),–,–,11.0,–,–,–,–
COc1ccc(-c2nnc(SCC(=O)NN=Cc3c(O)ccc4ccccc34)n2-c2ccc(OC)cc2)cc1,–,·,–,–,–,·,·
C=CCSc1cc(C)nc2c(-c3ccccc3)cnn12,–,4.9,12.0,12.3,2.9,–,6.9
SMILES,DAX1 inh-1,DAX1 inh-2,hcDAF12 agonist,hgDAF12 agonist,ssDAF12 agonist,LXRb hcDAF ctr,hcDAF12 conf
c1ccc(-c2nc(-c3ccncc3)no2)cc1,–,–,–,–,–,·,·
CC1CCCC(=NNc2ccc3ccccc3n2)C1 (stereo unspecified),–,–,6.7,–,–,–,–
CC(C)N1CCCCC(NC(=O)c2ccc(F)cc2)C1=O (stereo unspecified),–,·,–,–,–,·,·
O=C(CCS(=O)(=O)c1ccccc1)Nc1cccc(-c2nc3ccccc3s2)c1,–,–,–,–,–,·,·
CC(C)Cc1ccc(C(=O)NCCOc2ccccc2)o1,–,–,9.9,–,–,–,7.4
Cc1cc(C)c(NC(=O)c2ccc3c(c2)CCN3S(C)(=O)=O)c(C)c1,–,–,–,–,–,·,·
Cc1ccc(CN2CCCCC(NC(=O)c3ccccc3C)C2=O)cc1 (stereo unspecified),–,·,–,–,–,·,·
Cc1cc(C)n2nc(-c3ccc(Cl)cc3)cc2n1,–,–,13,11,1.9,–,12
N#C/C(=C/c1ccc(N2CCCCC2)cc1)c1cccc(F)c1,–,–,8.8,–,–,–,–
Cc1ccc(-n2nc3ccc(N)cc3n2)cc1,3.7,–,12.9,–,0.9,–,6.7
Cc1ccn2cc(-c3ccc(O)c(O)c3)nc2c1,–,–,7.0,–,–,–,7.5
NC(=O)c1ccccc1OCc1nc2ccccc2s1,–,–,13.8,12.7,–,–,13.6
COc1cccc2c1CCc1c-2nc2ccccc2c1C(=O)O,–,–,8.4,12,–,–,7.8
CC1CCN(c2ccc3c(c2)S(=O)(=O)c2ccccc2C3=O)CC1,–,–,–,–,–,·,·
FC(F)(F)c1cccc(N2CCN(C(=S)Nc3nccc4ccccc34)CC2)c1,·,·,–,–,–,·,·
CCOc1cc(/C=N\NC(=O)c2c(C)nc3ccccn23)ccc1O,–,–,8.0,–,–,–,–
O=C(Cn1cc(S(=O)(=O)Cc2cccc(F)c2)c2ccccc21)N1CCOCC1,–,–,–,–,–,·,·
COc1cc(OC)c(-c2nc3ccccc3s2)cc1OC,–,–,–,–,–,·,·
CC(=O)c1ccc(OCc2cc(C(=O)N(C)C3CCOC3)no2)cc1 (stereo unspecified),4.0,–,7.1,10.9,–,–,6.8
COc1ccc(NC(=O)CCC(=O)c2ccc(F)cc2)cc1,–,–,–,–,–,·,·
C/C(=N\Nc1ccccc1)c1c(O)cc(C)oc1=O,–,–,–,–,–,·,·

# Source: PubChem BioAssay
